Measured values as given in PubChem BioAssay.
The source made the active and inactive calls. Unless noted, how the calls were made is not given here.

How the values were obtained:
[1] = tested on: Wnt5a (protein binding on small-molecule microarray); assay: small molecules binding Wnt5a protein – biophysical, small-molecule microarray, 635/667 nm fluorescence, primary screen (AID 1142); conditions: 635 nm fluorescence, higher = more signal;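 further: fluorescence read at 667 nm with signal to noise per printed feature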
[2] = ATP-based viability of Huh7 replicon cells – cell-based, CellTiter-Glo luminescence, basal, 48 h, cytotoxicity control for HCV replication inhibitor project, primary screen (AID 1143); conditions: higher = more signal, called active from +8 up or from −8 down;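 further: Huh7 hepatoma cells carrying a hepatitis C replication reporter with no stimulus; test concentration not given here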
[3] = Pseudomonas biofilm growth suppression – PAO1 strain, BacTiter-Glo luminescence, LB-PBS, primary screen (AID 1144); conditions: P. aeruginosa PAO1 biofilm, 12 h, higher = more signal
[4] = basal CRE-LacZ reporter activity in PC12 – cell-based, unstimulated, primary screen (AID 1145); conditions: no forskolin, luminescence, 4.5 h, higher = more signal, called active from +8 up or from −8 down
[5] = forskolin-driven CRE-LacZ activity in PC12 – cell-based, CRE-LacZ reporter, forskolin-stimulated, primary screen (AID 1146); conditions: luminescence, 4.5 h, higher = more signal, called active from +8 up or from −8 down;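 further: PC12 cells with 6xCRE LacZ reporter stimulated by forskolin 10 µM; beta-galactosidase reporter signal reflecting CREB driven transcription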
[6] = target: Streptavidin (Streptomyces avidinii) (UniProt P22629); assay: compounds binding control protein streptavidin – biophysical, small-molecule microarray, 635/667 nm fluorescence, artefact control for SMM compound annotation, primary screen (AID 1147); conditions: higher = more signal;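 further: signal reflects streptavidin binding to arrayed compounds as a control protein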
[7] = probe aInhba binding on compound microarray – biochemical, small-molecule microarray, 635/667 nm fluorescence, primary screen (AID 1148); conditions: higher = more signal;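 further: score merges 667nm spot fluorescence with signal-to-noise for antibody binding to printed compounds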
[8] = target: Torsin-1A (Homo sapiens) (UniProt O14656); assay: TOR1A wild-type binding on microarray – cell lysate, small-molecule microarray, lysate, 635/667 nm, primary screen (AID 1149); conditions: COS7 hTOR1A-WT lysate, 635 nm fluorescence, higher = more signal
[9] = target: Torsin-1A (Homo sapiens) (UniProt O14656); assay: torsin A mutant lysate binding on microarrays – cell lysate, small-molecule microarray, COS7 lysate, 635/667 nm fluorescence, primary screen (AID 1150); conditions: COS7 hTOR1A mutant lysate, 635 nm fluorescence, higher = more signal;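 further: score pools 667 nm emission and signal to noise measuring lysate protein binding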
[10] = tested on: Sonic hedgehog protein (Shh); assay: Sonic hedgehog microarray binding compounds – biochemical, small-molecule microarray, 635/667 nm fluorescence, primary screen (AID 1151); conditions: 635 nm fluorescence, higher = more signal;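 further: Shh protein binding to compounds spotted on small-molecule microarray slides; score combines spot fluorescence intensity with signal-to-noise across triplicate slides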

Chain of Torsin-1A (Homo sapiens) (O14656 whole entry, looked up): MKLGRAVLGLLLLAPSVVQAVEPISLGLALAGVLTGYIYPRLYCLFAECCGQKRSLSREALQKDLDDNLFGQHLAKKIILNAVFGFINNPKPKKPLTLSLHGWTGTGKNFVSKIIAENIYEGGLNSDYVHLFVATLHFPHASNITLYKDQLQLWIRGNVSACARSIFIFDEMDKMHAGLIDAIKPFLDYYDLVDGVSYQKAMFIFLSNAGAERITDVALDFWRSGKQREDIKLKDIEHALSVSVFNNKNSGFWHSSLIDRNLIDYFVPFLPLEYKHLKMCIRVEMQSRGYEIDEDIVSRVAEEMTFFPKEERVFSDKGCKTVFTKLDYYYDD
Chain of Streptavidin (Streptomyces avidinii) (P22629 whole entry, looked up): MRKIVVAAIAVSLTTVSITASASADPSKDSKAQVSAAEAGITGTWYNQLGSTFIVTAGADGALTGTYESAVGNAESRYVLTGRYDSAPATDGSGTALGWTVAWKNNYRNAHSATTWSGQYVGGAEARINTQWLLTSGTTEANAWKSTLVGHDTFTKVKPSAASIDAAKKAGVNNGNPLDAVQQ

Compound | composite z-score [1] | z-score [2] | z-score [3] | z-score [4] | z-score [5] | composite z-score [6] | composite z-score [7] | composite z-score [8] | composite z-score [9] | composite z-score [10]
COCCOC(=O)N1C(=O)[C@@]2(c3ccccc31)[C@H](C(=O)Nc1nc3ccccc3s1)[C@H]1C(=O)O[C@H](c3ccccc3)[C@H](c3ccccc3)N1[C@@H]2c1ccccc1OCCO | 0.0847 | -3.65 (inactive) | -0.457 (inactive) | -0.207 (inactive) | -0.144 (inactive) | 1.39 | 0.379 | 0.282 | 0.781 | 0.733
CC(C)(C)OC(=O)N1[C@@H](C=C(Br)Br)COC1(C)C | -0.0677 | -2.04 (inactive) | 0.278 (inactive) | -0.104 (inactive) | 0.0695 (inactive) | 0.29 | -0.15 | 0.396 | 0.656 | 0.938
C=CCOC(=O)[C@H]1[C@@H]2C(=O)O[C@@H](c3ccccc3)[C@@H](c3ccccc3)N2[C@@H](c2ccc(OCCOC(=O)[C@H]3C[C@H]4C(=O)NCC(=O)N4[C@H]3c3ccc(O)cc3)cc2)[C@]12C(=O)Nc1ccccc12 | 0.592 | -0.525 (inactive) | -0.799 (inactive) | -1.08 (inactive) | -0.306 (inactive) | 0.341 | 0.615 | 0.603 | 1.14 | 2.22
CC(=O)NCCCC[C@@H]1NC(=O)[C@H]2C[C@@H](C(=O)O)[C@@H](c3cccc(OCCO)c3)N2C1=O | 0.847 | -0.353 (inactive) | -0.814 (inactive) | 1.94 (inactive) | 0.0364 (inactive) | 1.62 | -0.153 | 1.33 | 1.24 | 1.59
CCCCN1CC=CC23O[C@@H]4C=CCCOC(=O)C4[C@H]2C(=O)N(CCO)[C@@H]3C1=O (stereo not given in full) | -0.213 | 0.142 (inactive) | -0.892 (inactive) | -1.45 (inactive) | -0.34 (inactive) | -0.434 | -0.0405 | -0.856 | -0.508 | 1.71
CC(C)[Si](C#Cc1ccccc1)(O[C@H](c1ccccc1)c1cn(Cc2ccccc2)nn1)C(C)C | -0.0899 | -2.32 (inactive) | -0.519 (inactive) | -0.635 (inactive) | -1.08 (inactive) | 0.983 | -0.222 | 0.555 | 0.841 | 0.375
CO[C@H]1O[C@H](CO)[C@@H](OC(=O)Nc2cccc(F)c2)[C@H](OC(=O)c2cc3ccccc3[nH]2)[C@H]1OC(=O)c1cc2ccccc2[nH]1 | -0.363 | -3.31 (inactive) | -1.02 (inactive) | 1.03 (inactive) | -0.679 (inactive) | -0.256 | -0.128 | -0.536 | -0.18 | -0.111
COc1ccc([Si](C)(C)[C@H]2[C@H](CC(=O)N(CCO)Cc3ccccc3)O[C@@]3(C(=O)N(Cc4cccc(N5CCCCC5=O)c4)c4ccccc43)[C@@H]2C)cc1 | 0.0763 | -4.74 (inactive) | -0.937 (inactive) | 3.13 (inactive) | -1.32 (inactive) | 0.0037 | -0.0719 | 0.444 | 0.793 | 2.13
CCCCCN1CC=CC23O[C@@H]4/C=C\CCCOC(=O)C4[C@H]2C(=O)N(CCCCCO)[C@@H]3C1=O (stereo not given in full) | -0.827 | -0.347 (inactive) | -0.678 (inactive) | -1.03 (inactive) | 0.0118 (inactive) | -0.878 | -0.128 | -2.11 | -1.09 | -0.0251
[N-]=[N+]=NCc1ccccc1[C@H]1OC(c2ccc(OCCCO)cc2)=N[C@@]1(CCS(=O)(=O)c1ccccc1)C(=O)NCCN1CCOCC1 | 0.806 | -0.712 (inactive) | -0.561 (inactive) | 0.115 (inactive) | -0.871 (inactive) | 0.38 | 0.54 | 0.234 | 0.183 | -0.597
C=C(COC)C(=O)CC[C@@H](OC(=O)c1ccccc1-c1ccccc1C(=O)O)c1ccccc1OCCO | 0.502 | -0.714 (inactive) | -0.693 (inactive) | 2.73 (inactive) | 15.8 (active) | -0.695 | -0.0762 | 1.49 | 0.0126 | 1.45
C=CC[C@@]1(C(=O)NCCCOC)N=C(c2ccc(OCCCO)cc2)O[C@@H]1c1ccccc1CN=[N+]=[N-] | 0.645 | -3.72 (inactive) | -0.584 (inactive) | -0.45 (inactive) | -0.48 (inactive) | 0.706 | 0.0921 | 0.112 | 0.734 | 0.0532
O=C1OCC=C[C@H]2OC34C=CCN(Cn5nnc6ccccc65)C(=O)[C@H]3N(CCO)C(=O)[C@@H]4[C@@H]12 (stereo not given in full) | -0.26 | 0.473 (inactive) | 1.43 (inactive) | 0.455 (inactive) | 0.792 (inactive) | -1.02 | -0.208 | 1.09 | -1.8 | -0.793
O=C1O[C@H](c2ccccc2)[C@H](c2ccccc2)N2[C@H]1[C@@H](C(=O)N1CCN(c3ncccn3)CC1)[C@]1(C(=O)Nc3ccc(C#CC4(O)CCCCCC4)cc31)[C@H]2c1ccc(O)cc1 | 0.675 | -2.43 (inactive) | -0.759 (inactive) | -0.258 (inactive) | -0.296 (inactive) | -0.0103 | 0.096 | 0.574 | 0.0774 | 1.93
CCCCCN1CC=CC23O[C@@H]4/C=C\CCCOC(=O)C4[C@H]2C(=O)N(CCO)[C@@H]3C1=O (stereo not given in full) | -0.243 | -2.03 (inactive) | -2.97 (inactive) | -1.98 (inactive) | -0.508 (inactive) | -0.666 | -0.183 | 0.642 | 1.58 | 0.0256
COC(=O)[C@@]1(Cc2ccc(F)cc2)[C@H]2c3cc(C(=O)N4CCCC4)n(CCc4c[nH]c5cc(F)ccc45)c3C[C@H]2CN1C(=O)c1ccccc1 | 1.43 | -2.66 (inactive) | 0.449 (inactive) | 0.197 (inactive) | 0.654 (inactive) | 1.12 | 0.0049 | 1.2 | 1.29 | 0.0034
CN1C(=O)C2C(C1=O)C1C=C(CCCO)C2C(C2CC2)N1C (stereo not given) | 0.0748 | -2.56 (inactive) | 0.189 (inactive) | 0.0295 (inactive) | -0.984 (inactive) | -0.45 | 0.0543 | -0.427 | -0.454 | -0.685
COCCOC(=O)N1C(=O)[C@@]2(c3cc(C#CCNC(N)=O)ccc31)[C@H](C(N)=O)[C@H]1C(=O)O[C@H](c3ccccc3)[C@H](c3ccccc3)N1[C@@H]2c1ccc(O)cc1 | 0.159 | 0.29 (inactive) | -0.204 (inactive) | 0.619 (inactive) | -0.713 (inactive) | -0.0811 | 0.296 | 0.572 | -0.0113 | 0.0133
